The results in this text go back to PubChem BioAssay (NCATS).

Where “and” joins values, the source holds several entries; their conditions need not be identical. Equal values may be shown once. A number with no mark means an inactive call. Results filed as inconclusive are left out. Calls of active or inactive are those of the source. Unless noted, calls come from the whole dose curve; as a rule, active = well fitted curve in either direction with a large enough effect (not every such curve was filed as active); inconclusive = small, poorly fitted or top-dose-only effect, or another doubt; inactive = flat fitted curve, though single readings scatter.

A short description of experiment [1]: Stat Signaling Pathway (AID 446).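 Note: ME-180 cervical cancer cells given 40 pM IL-6 alongside compound; SIE-controlled beta-lactamase reporter measured as 460/530 nm FRET emission ratio; % is set by controls: 0 for no effect and ±100 for the full control effect.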 The following applies: ME-180 SIE beta-lactamase reporter, IL-6 stimulated, 5 h. A digest of the protocol: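 Reporter line: ME-180 cervical carcinoma, SIE-beta-lactamase. Treatment: compound with 40 pM IL-6, 5 hrs, 37 C, in low-serum OPTI-MEM with 10 mM HEPES pH 7.3. Detection: 460/530 nm fluorescence.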
Experiment [2] deals with Mitogen-activated protein kinase 10 (Mus musculus) (UniProt Q61831). Description: JNK3 AlphaScreen Assay (AID 530).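 Note: kinase came from lysate of stimulated human HepG2 cells; signal reports phosphorylation of biotinylated GST-cJun 1-79 at Ser73 with 10 µM ATP; % is set by controls: 0 for no effect and ±100 for the full control effect.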 Particulars: JNK3 lysate, c-Jun phosphorylation; series mostly up to 57.1 µM. In outline:
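Room-temperature AlphaScreen kinase assay; pre-activated HepG2 lysate as JNK3 source, biotin-GST-cJun(1-79) substrate, 10 uM ATP, compound 15 min preincubation.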
(In general: Bead proximity is the source of the signal in Alpha formats.)

The target in experiment [3] is 3',5'-cyclic-AMP phosphodiesterase 4B (Homo sapiens) (UniProt Q07343). The experiment is described as follows: qHTS Assay for Inhibitors of PDE-IV (AID 607; active = well fitted activation curve with a large enough effect in the main read-out, with a control signal flat, not every such curve was filed as active; note: % of control where 0% means no effect). Particulars: HEK293 ACTOne CNG channel cells, membrane potential fluorescence; series mostly up to 22.9 µM. In outline:
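Cell-based read-out of cAMP via a modified cyclic nucleotide-gated channel and membrane potential dye (535/590 nm) in HEK293 cells expressing PDE4 endogenously. Compounds tested up to 22.9 uM final; 100 uM RO 20-1724 reference.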
(qHTS replaces the single test concentration by a dilution series.)

Experiment [4] has as its target Glucocorticoid receptor (Homo sapiens) (UniProt P04150). The experiment is described as follows: GR-GFP Redistribution (AID 450;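 active = compounds whose dose series gives a full or clear partial fitted curve of increased nuclear translocation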; note: potency is the fitted concentration of half-maximal effect). Particulars: U2OS GR-GFP nuclear translocation, laser cytometry, 2 h.
For experiment [5] the target is unchanged. The experiment is described as follows: GR-EFC Redistribution (AID 451; calls by dose curve; note: potency is the fitted concentration of half-maximal effect). Particulars: CHO-K1 GR-EFC translocation, beta-gal luminescence, 2 h. In outline:
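Translocation of GR-ED fusion to nuclear EA restores b-gal, read by luminescence after 1 h room-temperature detection. Engineered CHO-K1 biosensor cells, 1,000/well, exposed 2 h at 37 C to titrations up to 46 uM final.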

Experiment [6] is described as follows: Cellular Toxicity (caspase-3) HepG2 (AID 654; active = well fitted curve in the direction sought with a large enough effect; an effect the other way counts as inactive or inconclusive;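 note: cells exposed to compound for 16 hours before reading; 0% = DMSO alone and 100% = caspase signal from 100 µM tamoxifen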). Particulars: HepG2 caspase-3 activation, luminescence; series mostly up to 92.2 µM. A digest of the protocol: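 HepG2 cells (1500/well) in complete medium were treated with compounds for 16 hr at 37 °C. Caspase-3/7 activity was then read as luminescence from peptide-aminoluciferin cleavage. AC50 came from Hill fits, normalized to DMSO and 100 uM tamoxifen.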

Experiment [7] can be described thus: Cellular Toxicity (caspase-3) HUV-EC-C (AID 656; active = well fitted curve in the direction sought with a large enough effect; an effect the other way counts as inactive or inconclusive). Particulars: HUV-EC-C cells, caspase-3 activation (apoptosis), vehicle = 0, 100 µM tamoxifen = 100%; series mostly up to 92.2 µM. A digest of the protocol:
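Luminescent caspase-3/7 activation (aminoluciferin substrate cleavage) in HUV-EC-C cells after 16 hr compound exposure, 37°C. Signal normalized to DMSO basal and 100 uM tamoxifen as 100%; AC50 from concentration-response fitted with the Hill equation.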

A short description of experiment [8]: Cellular Toxicity (caspase-3) BJ (AID 658; active = well fitted curve in the direction sought with a large enough effect; an effect the other way counts as inactive or inconclusive;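 note: 0% = DMSO basal and 100% = 10 µM staurosporine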). The following applies: BJ fibroblasts, luminescence, normalized: DMSO 0%, staurosporine 100%; series mostly up to 91.7 µM. In outline:
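Readout: Caspase-Glo 3/7 luminescence increase in BJ cells after 16 hr treatment at 37 °C. Staurosporine and tamoxifen served as positive controls; AC50 values came from Hill modelling of data normalized to DMSO and 10 uM staurosporine.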

Experiment [9] can be described thus: Cellular Toxicity (caspase-3) MRC-5 (AID 659; active = well fitted curve in the direction sought with a large enough effect; an effect the other way counts as inactive or inconclusive;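 note: 0% = DMSO basal and 100% = 10 µM staurosporine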). The following applies: MRC-5 cells, luminescence; Potency: caspase-3 activation; series mostly up to 91.7 µM. A digest of the protocol: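 Concentration-dependent caspase 3/7 activation is measured in human normal lung fibroblasts (MRC-5) following 16-hour treatment. AC50 values come from standard Hill-equation modeling of luminescence normalized to DMSO and 10 uM staurosporine.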

The nature of experiment [10]: Cellular Toxicity (caspase-3) Mesangial (AID 660; active = well fitted curve in the direction sought with a large enough effect; an effect the other way counts as inactive or inconclusive;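 note: cells exposed to compound for 16 h before the caspase read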). The following applies: mesangial cells, normalized: DMSO 0%, 100 µM tamoxifen 100%; series mostly up to 91.7 µM. In outline: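 Human renal glomerular mesangial cells (1000/well) were treated with compounds for 16 h at 37 °C in complete medium, then caspase 3/7 activity was read by Caspase-Glo luminescence. Data were normalized to DMSO and 100 uM tamoxifen; AC50 from Hill fits.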

Experiment [11] can be described thus: Cellular Toxicity (caspase-3) SK-N-SH (AID 661; active = well fitted curve in the direction sought with a large enough effect; an effect the other way counts as inactive or inconclusive;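 note: 0% = DMSO basal and 100% = 10 µM staurosporine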). Particulars: SK-N-SH caspase-3 activation, qHTS, DMSO as zero, staurosporine as full; series mostly up to 91.7 µM. A digest of the protocol: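 SK-N-SH human neuroblastoma cells (1500/well) were treated with compounds for 16 hr at 37 °C in complete medium; caspase 3/7 activity was read by Caspase-Glo luminescence. AC50 came from Hill fits of data normalized to DMSO and 10 uM staurosporine.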

The nature of experiment [12]: Cellular Toxicity (caspase-3) H-4-II-E (AID 663; active = well fitted curve in the direction sought with a large enough effect; an effect the other way counts as inactive or inconclusive;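 note: cells exposed to compound for 16 hr before readout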). Particulars: H-4-II-E rat hepatoma, scaled: DMSO 0%, 100 µM tamoxifen 100%; series mostly up to 92.2 µM. In outline: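 Apoptosis induction is scored as increased luminescence from caspase 3/7 substrate cleavage in rat hepatoma H-4-II-E cells exposed to compound for 16 hr. Activity is scaled between DMSO and 100 uM tamoxifen.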

Experiment [13] in a line: Cellular Toxicity (caspase-3) Hek293 (AID 664; active = well fitted curve in the direction sought with a large enough effect; an effect the other way counts as inactive or inconclusive;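 note: cells exposed to compound for 16 h at 37 °C before readout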). The following applies: HEK293 caspase-3 activation, DMSO = 0%, 100 µM tamoxifen = 100%; series mostly up to 92.2 µM. A digest of the protocol: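 HEK293 cells were exposed to compounds in complete medium for 16 hr at 37 °C, then caspase-3/7 activity was read by Caspase-Glo 3/7 luminescence after 20 min at room temperature. Data normalized to DMSO and 100 uM tamoxifen; AC50 from Hill fits.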

Experiment [14] in a line: Cell Viability - NIH 3T3 (AID 541; active = well fitted curve in the direction sought with a large enough effect; an effect the other way counts as inactive or inconclusive; note: potency is the fitted concentration of half-maximal effect; nearly all actives have a fitted effect of over 25% in size). The following applies: NIH 3T3 cell viability, qHTS; activity change, negative = cytotoxicity: at 92.2 µM (top of the series). A digest of the protocol: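 NIH 3T3 mouse embryo fibroblasts (1000 cells/well) were plated in complete medium and treated with compound for 40 hr at 37 °C. Viability was read as intracellular ATP by CellTiter-Glo luminescence; AC50 values came from Hill-equation fits of concentration-response data.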

The nature of experiment [15]: Cell Viability - SH-SY5Y (AID 544; active = well fitted curve in the direction sought with a large enough effect; an effect the other way counts as inactive or inconclusive; note: potency is the fitted concentration of half-maximal effect; nearly all actives have a fitted effect of over 55% in size). The following applies: SH-SY5Y neuroblastoma cell viability; series mostly up to 92.2 µM. In outline: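 Human neuroblastoma SH-SY5Y cells (1500/well) in complete medium were exposed to compounds for 40 hr at 37 °C; intracellular ATP was then quantified by CellTiter-Glo luminescence after 20 min at room temperature. AC50 came from Hill-equation concentration-response fits.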

Experiment [16] is described as follows: Cell Viability - Renal Proximal Tubule (AID 545; active = well fitted curve in the direction sought with a large enough effect; an effect the other way counts as inactive or inconclusive; note: potency is the fitted concentration of half-maximal effect; nearly all actives have a fitted effect of over 40% in size). Particulars: renal proximal tubule cells viability, primary cells of rat origin; series mostly up to 91.7 µM. A digest of the protocol: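 Rat kidney proximal tubule cells, freshly isolated; 1000 cells/well, 5 hr settle, compound 40 hr 37 °C. CellTiter-Glo 20 min RT, luminescence read. AC50 by standard Hill fit.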

Experiment [17] can be described thus: Cell Viability - Mesenchymal (AID 546; active = well fitted curve in the direction sought with a large enough effect; an effect the other way counts as inactive or inconclusive;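 note: cells exposed to compound for 40 hours before reading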). Particulars: mesenchymal cells viability, qHTS; series mostly up to 91.7 µM. In outline:
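AC50 values reflect the drop in intracellular ATP in a human kidney mesenchymal line derived from normal glomeruli. Treatment lasts 40 hr at 37 °C in complete medium, and the signal comes from CellTiter-Glo luminescence.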

The nature of experiment [18]: Cellular Toxicity (caspase-3) Jurkat (AID 655; active = well fitted curve in the direction sought with a large enough effect; an effect the other way counts as inactive or inconclusive;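 note: cells exposed to compound for 16 h at 37 °C before reading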). Particulars: Jurkat caspase-3 activation, luminescence; series mostly up to 92.2 µM. A digest of the protocol: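 Luminescent caspase-3/7 readout (aminoluciferin substrate cleavage) in human T-cell leukemia Jurkat cells after 16 hr compound exposure. Concentration-response normalized to DMSO and 100 uM tamoxifen; AC50 by standard Hill equation.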

Sequence of 3',5'-cyclic-AMP phosphodiesterase 4B (Homo sapiens) (Q07343 whole entry, looked up): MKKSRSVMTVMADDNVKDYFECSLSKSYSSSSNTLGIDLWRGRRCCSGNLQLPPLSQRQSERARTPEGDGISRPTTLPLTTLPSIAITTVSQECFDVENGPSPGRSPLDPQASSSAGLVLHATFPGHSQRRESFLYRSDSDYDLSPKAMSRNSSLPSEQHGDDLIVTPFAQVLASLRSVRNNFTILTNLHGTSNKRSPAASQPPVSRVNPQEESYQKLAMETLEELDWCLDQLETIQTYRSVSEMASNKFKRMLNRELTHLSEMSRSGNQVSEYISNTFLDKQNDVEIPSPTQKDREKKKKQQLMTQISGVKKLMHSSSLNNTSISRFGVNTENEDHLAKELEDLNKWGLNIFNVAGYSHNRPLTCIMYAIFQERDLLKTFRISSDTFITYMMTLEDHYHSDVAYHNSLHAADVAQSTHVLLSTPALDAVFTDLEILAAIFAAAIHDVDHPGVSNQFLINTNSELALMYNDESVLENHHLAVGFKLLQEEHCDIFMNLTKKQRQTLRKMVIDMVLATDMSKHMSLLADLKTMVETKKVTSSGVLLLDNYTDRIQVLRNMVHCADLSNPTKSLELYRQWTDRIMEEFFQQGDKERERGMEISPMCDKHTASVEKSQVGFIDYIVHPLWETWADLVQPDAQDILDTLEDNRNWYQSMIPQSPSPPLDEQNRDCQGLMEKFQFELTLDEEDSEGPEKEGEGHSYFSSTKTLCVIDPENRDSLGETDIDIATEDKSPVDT
Sequence of Glucocorticoid receptor (Homo sapiens) (P04150 whole entry, looked up): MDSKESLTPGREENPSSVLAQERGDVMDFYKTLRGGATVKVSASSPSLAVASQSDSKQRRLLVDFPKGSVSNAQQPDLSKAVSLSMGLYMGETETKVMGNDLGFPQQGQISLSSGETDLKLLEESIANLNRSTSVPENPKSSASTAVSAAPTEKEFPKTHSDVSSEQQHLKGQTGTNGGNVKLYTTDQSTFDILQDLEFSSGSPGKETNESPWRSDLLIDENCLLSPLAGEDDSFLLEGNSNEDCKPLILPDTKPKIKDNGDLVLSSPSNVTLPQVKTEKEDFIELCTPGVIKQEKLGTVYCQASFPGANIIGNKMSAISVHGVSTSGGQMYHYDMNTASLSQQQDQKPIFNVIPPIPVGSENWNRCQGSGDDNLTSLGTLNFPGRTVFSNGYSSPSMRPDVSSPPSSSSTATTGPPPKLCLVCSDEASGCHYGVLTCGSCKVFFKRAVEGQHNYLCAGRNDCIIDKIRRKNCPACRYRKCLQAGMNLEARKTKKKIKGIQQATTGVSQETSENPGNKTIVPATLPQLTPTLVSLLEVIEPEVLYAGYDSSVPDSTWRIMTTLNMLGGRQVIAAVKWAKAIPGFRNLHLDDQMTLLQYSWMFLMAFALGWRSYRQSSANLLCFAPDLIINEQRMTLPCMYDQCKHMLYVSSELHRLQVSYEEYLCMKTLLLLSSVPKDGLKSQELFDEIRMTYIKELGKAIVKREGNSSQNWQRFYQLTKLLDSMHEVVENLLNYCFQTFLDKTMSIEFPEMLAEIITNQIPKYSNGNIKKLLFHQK

With `O=C(CCCN1CCN(c2ccccn2)CC1)c1ccc(F)cc1`, the activity, negative = inhibition in experiment [1] (at 17.2 µM (top of the series)) was -8.71%. In addition, the Potency result in experiment [2] was “inactive”. Also, the compound was called inactive in experiment [3].

For `Cc1c(Cl)cccc1Nc1ccccc1C(=O)O`, the Potency in experiment [4] and in experiment [5] was more than 20.6 µM each time. In addition, in experiment [2], the Potency result was “inactive”.

As for `CN(C)CCC=C1c2ccccc2CCc2ccccc21`, the activity, negative = inhibition in experiment [1] (at 17.2 µM (top of the series)) is -2.52% and 2.81%; in experiment [1] (at 38 µM (top of the series)), 28.3%. The Potency was > 46 µM and > 20.6 µM in [4]; > 46 µM and > 20.6 µM in experiment [5]. Moreover, the Potency entry in experiment [2], in [6] and in experiment [9] was “inactive” in each case. The call in experiment [3], in [7], in experiment [8], in experiment [10], in experiment [11] and in [12] was inactive. The call in [13] was inactive.

Consider `Cc1cccc(Nc2cc(Cl)nc(SCC(=O)O)n2)c1C`, for which, in experiment [1] (at 7.69 µM (top of the series)), the activity, negative = inhibition was 0.678%. Also, the Potency in [4] was more than 46 µM; in [5], > 46 µM and > 9.22 µM. The activity change, negative = inhibition in experiment [2] was 0.662% [at 11.4 µM]. Also, in experiment [3], the result was inactive.

On to `CNC(=O)Oc1ccc2c(c1)[C@]1(C)CCN(C)[C@@H]1N2C`, for which, in [1] (at 17.2 µM (top of the series)), the activity, negative = inhibition was 4.34%.

As for `CCOc1ccc2ccccc2c1C(=O)N[C@@H]1C(=O)N2[C@@H]1SC(C)(C)[C@@H]2C(=O)O`, the activity, negative = inhibition in experiment [1] (at 17.2 µM (top of the series)) is 2.51%. For the same compound, the Potency in [4] and in experiment [5] was more than 20.6 µM throughout. Besides, in experiment [2], the Potency result was “inactive”. In addition, the result in experiment [3] was inactive.

On to `CNCCCC1c2ccccc2C=Cc2ccccc21`, for which the Potency in experiment [4] was > 46 µM and > 20.6 µM; in [5], > 46 µM and > 20.6 µM. Moreover, the Potency entry in experiment [2] is “inactive”. Besides, the result in [3] was inactive.

Regarding `NS(=O)(=O)c1cc2c(cc1Cl)NC(CSCc1ccccc1)=NS2(=O)=O`, the activity, negative = inhibition in experiment [1] (at 17.2 µM (top of the series)) was -11% and 0.218%. Moreover, the Potency in experiment [4] and in experiment [5] was more than 20.6 µM each time. In [2], the Potency entry was “inactive”. For the same compound, the compound was called inactive in [3].

Consider `OCCN1CCN(CCCN2c3ccccc3Sc3ccc(Cl)cc32)CC1`, for which the activity, negative = inhibition was -2.44% and -12% in [1] (at 17.2 µM (top of the series)); -28.9% in [1] (at 38 µM (top of the series)). In addition, the Potency in experiment [4] was more than 20.6 µM; in experiment [5], > 46 µM and > 20.6 µM. Moreover, the Potency entry in [2] was “inactive”. Further, the call in [3] was inactive.

Turning to `COC(=O)C1=C(C)NC(C)=C(C(=O)OC)C1c1ccccc1[N+](=O)[O-]`, the Potency is > 46 µM and > 20.6 µM in experiment [4]; > 46 µM and > 20.6 µM in experiment [5]; 2 µM (active) in experiment [14]; 25.1 µM (active) in [15]; 31.6 µM (active) in experiment [16]. For the same compound, the Potency entry in experiment [2], in experiment [6], in experiment [18] and in experiment [9] was “inactive” in each case. The compound was called inactive in experiment [17], in [3], in experiment [7], in experiment [8], in experiment [10] and in experiment [11]. Moreover, the result in experiment [12] and in experiment [13] was inactive.
